Columns and labels:
Type in all cases: functional
[1] = biological target: Solute carrier family 2, facilitated glucose transporter member 1 (Homo sapiens) (UniProt P11166); experiment: ST_JUDE_LEISH: Cytotoxicity at 2uM final concentration against transgenic Leishmania Mexicana promastigotes LmGLUT1 that are glucose transport deficient and complemented with the human glucose transporter GLUT1. Activity is measured by DNA content using SYBR green in vitro
[2] = biological target: Hexose transporter 1 (Plasmodium falciparum) (UniProt O97467); experiment: ST_JUDE_LEISH: Cytotoxicity at 2uM final concentration against transgenic Leishmania Mexicana promastigotes LmPfHT that are glucose transport deficient and complemented with the Plasmodium falciparum hexose transporter. Activity is measured by DNA content using SYBR green in vitro
[3] = biological target: Glucose transporter (Leishmania mexicana) (UniProt O61059); experiment: ST_JUDE_LEISH: Cytotoxicity at 2uM final concentration against transgenic Leishmania Mexicana promastigotes LmGT2 that are glucose transport deficient and complemented with the L. Mexicana glucose transporter 2. Activity is measured by DNA content using SYBR green in vitro

Sequence of Solute carrier family 2, facilitated glucose transporter member 1 (Homo sapiens) (P11166 whole entry): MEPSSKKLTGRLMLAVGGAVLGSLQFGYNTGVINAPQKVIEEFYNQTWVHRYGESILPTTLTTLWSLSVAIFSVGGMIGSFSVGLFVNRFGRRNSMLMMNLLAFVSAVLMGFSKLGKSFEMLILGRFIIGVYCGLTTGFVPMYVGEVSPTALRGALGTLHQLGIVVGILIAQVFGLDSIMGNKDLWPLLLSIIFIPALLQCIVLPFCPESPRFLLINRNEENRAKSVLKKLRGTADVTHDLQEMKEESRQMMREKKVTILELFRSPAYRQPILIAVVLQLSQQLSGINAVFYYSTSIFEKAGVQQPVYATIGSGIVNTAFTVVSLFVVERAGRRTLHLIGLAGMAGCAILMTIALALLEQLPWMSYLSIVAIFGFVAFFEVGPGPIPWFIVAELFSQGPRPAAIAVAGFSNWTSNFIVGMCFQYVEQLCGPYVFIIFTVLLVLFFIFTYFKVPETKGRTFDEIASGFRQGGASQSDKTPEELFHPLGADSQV

Structure (SMILES)	inhibition [1] [%]	inhibition [2] [%]	inhibition [3] [%]
O=C(C=Cc1ccc(Cl)c(Cl)c1)NCCCCCN1CCCC(CCCNS(=O)(=O)c2ccc(Br)cc2)C1 (stereo unspecified)	5.1	3.96	2.95
O=C1COc2ccc3ccccc3c21	-2.29	0.78	-0.4
COc1ccc2c(c1)CC(NCc1ccc(-c3ccc4nc[nH]c4c3)cc1)C2 (stereo unspecified)	4.22	2.21	1.31
CC(C)CSc1cc(C(=O)Nc2cc(Cl)ccc2O)ccn1	-0.74	-0.12	-2.72
FC(F)(F)c1ccc2[nH]c(-c3ccc(-c4cccc(CN5CCN(c6ccncc6)CC5)c4)cc3)nc2c1	64.9	53.5	9.81
COc1ccc2c(=O)c(-c3ccc(OC(F)(F)F)cc3)c(C)[nH]c2c1	-0.72	1.76	1.81
Cn1c(NC(=O)C2CCCN(C(=O)c3ccc(O)c(-c4ccc(Cl)c(Cl)c4)c3)C2)nc2ccccc21 (stereo unspecified)	0.08	-0.09	-7.08
Nc1cc(-c2ccc3c(N)nccc3c2)ccc1Cl	4.64	2.75	1.32
CCn1c(-c2nonc2N)nc2c(-c3cccc(NC(=O)Nc4ccc(C#N)cc4)c3)ncc(OCCCN)c21	1.92	-0.33	2.67
Nc1cccc(CNCc2cccc(-c3cccc(-c4nc5cc(C(F)(F)F)ccc5[nH]4)c3)c2)c1	1.23	-0.22	1.43
COc1ccccc1-c1ccc2nnc(SCC(=O)Nc3ccc4c(c3)OCCO4)n2n1	4.56	4.26	3.67
CCOC(=O)NCC(=O)Nc1cccc(-c2cccc(-c3nc4cc(C(F)(F)F)ccc4[nH]3)c2)c1	1.41	0.35	5.34
c1cc(CN2CCN(CCN3CCOCC3)CC2)cc(-c2ccc(-c3nc4ccccc4[nH]3)cc2)c1	10.9	6.81	9.58
Cc1[nH]c2ccc(-c3ccccc3)cc2c(=O)c1Br	1.91	4.13	-0.5
CN(C)c1ccc(-c2ccc(C(=O)NC3CCN(Cc4cccc(C(F)(F)F)c4)CC3)s2)cc1	4.91	6.03	3.55
Oc1ccc(CCNc2nc(NCCCOc3ccccc3-c3ccncc3)nc(N3CCNCC3)n2)cc1	3.68	5.15	5.3
CNC(=O)c1cnc(Nc2ccc(N3CCN(C)CC3)cc2)nc1Nc1cccc(OC(C)C)c1	3.75	1.38	-7.72
CC(C)(CC1CCCCC1)NC(=O)[C@H](CC1CCCCC1)Nc1ccc(C#N)c2ccccc12	1.82	1.4	-1.9
CN(C)[C@@H]1C(O)=C(C(N)=O)C(=O)[C@@]2(O)C(O)=C3C(=O)c4c(O)ccc(C#Cc5ccccn5)c4C[C@H]3C[C@@H]12	1.83	-0.62	0.74
C=C(NC(=O)C1CCCCC1)C(=O)OC	-0.71	2.29	0.41
NC(=O)c1cccc(C(=O)Nc2ccc(-c3cccc(-c4nc5cc(F)ccc5[nH]4)c3)cc2)c1	0.18	0.01	0.23
CC(C)N1CCN(c2ccc(OCCCCN3CCN(c4cccc(Cl)c4Cl)CC3)c(C(F)(F)F)c2)CC1	-0.92	-1.01	0.98
Cc1cc(C)nc(-n2[nH]c(C)c(Cc3ccc(C(C)(C)C)cc3)c2=O)n1	4.87	5.45	2.9
COc1csc2cc(Br)ccc12	1.01	1.16	0.18

Structure (SMILES)	inhibition [1] [%]	inhibition [2] [%]	inhibition [3] [%]
CCOC(=O)c1cn(CC)c2cc(F)c(OC3CC4CCC3(C)C4(C)C)cc2c1=O (stereo unspecified)	-1.86	-1.79	-3.18
O=C(NCCCCN1CCC(c2ccc3c(c2OCc2ccncc2)CCCC3)CC1)c1ccc(NC(=O)c2ccc(Cl)cc2)cc1	2.33	2.42	1.29
CCC(C)CN1CCN(c2ccc(NC(=O)c3cccs3)cc2)C(C)C1 (stereo unspecified)	8.34	9.28	5.37
CCCC(C)Nc1nc(C)cc(NCCC(=O)Nc2ccccc2)n1 (stereo unspecified)	6.84	8.38	2.55
COc1cc(C(=O)N2CCOC(CCN3CCC(c4ccc(Cl)cc4)CC3)(c3ccc(Cl)c(Cl)c3)C2)cc(OC)c1OC (stereo unspecified)	12.4	11.2	13.7
CCC[C@@H]([C@@H](CC1CCCCC1)C(=O)NC(C(=O)Nc1nccs1)C(CC)c1ccccc1)N(O)C=O (stereo partly specified)	0.29	0.04	0.64
COc1ccc(NC(=O)Nc2nc3ccccc3s2)cc1N1CCN(C)CC1	7.14	4.98	5.72
CCN(c1ccccc1)S(=O)(=O)c1ccc(OC)c(NC(=O)c2cccc(C(F)(F)F)c2)c1	10.4	7.45	7.82
CN1CCN(c2ccnc3ccc(NC(=O)Nc4ccc(-c5ccncc5)c(C#N)c4)cc23)CC1	-0.68	-2.42	-2.77
CN(C)S(=O)(=O)c1ccc(N2CCN(CCC3(c4cccc(F)c4)CCN(C(=O)C(C)(C)C)CC3)CC2)c2nonc12	9.09	8.17	2.89
O=C(Nc1ccc(Cl)cc1)NC1CCN(CCCCCNC(=O)C2CC2c2ccc(Cl)c(Cl)c2)CC1 (stereo unspecified)	9.93	9.43	7.34
CC1(C)CCCN(c2ncc(-c3cccc(CNCc4ccccc4O)c3)cn2)C1	2.91	2.13	3.18
O=C(Nc1cccc(-c2ccc(-c3nc4cc(F)ccc4[nH]3)cc2)c1)Nc1ccc(F)c(F)c1F	2.86	4.09	-1.44
NC1CCN(c2nc(NCCCc3ccc(O)cc3)nc(NCc3cccc4ccccc34)n2)CC1	0.21	-3.11	2.63
O=C(c1c(-c2[nH]c3ccccc3c2C(=O)C(F)(F)F)[nH]c2ccccc12)C(F)(F)F	1.75	0.78	-1.45
NC(=O)C1CCN(Cc2cccc(-c3cccc(-c4nc5cc(C(F)(F)F)ccc5[nH]4)c3)c2)CC1	13.1	11.4	10.3
CN1CCN(Cc2ccc(-c3ccc4c(Nc5ccc(Cl)cc5F)ccnc4c3)o2)CC1	11.9	11.8	11.1
CC(C)N(Cc1ccc(-c2ccc(C(F)(F)F)cc2)cc1)C(=O)Cn1c(CCc2cccc(F)c2F)cc(=O)c2ccc(CCCN3CCCCC3)cc21	3.56	4.4	3.61
CCOc1ccc2[nH]c(C)cc(=NN=Cc3ccccc3)c2c1	3.33	2.11	2.8
Cc1cccc2nc(-c3ccc(-c4cccc(NC(=O)c5cncn5C)c4)s3)[nH]c12	0.66	2.43	-2.47
Cc1cc(Cl)c(S(=O)(=O)NC(C)(C)C)cc1OCC(=O)NC1CCCCC1	-0.97	0.93	0.34
CN(C)CCNc1ncnc2c1[nH]c1ccc(Cl)cc12	3.7	3.91	2.92
Cc1ccc(-c2nc(Nc3ccncc3)c3ccccc3n2)s1	5.34	3.16	0.88
COc1ccc(-n2ccnc2SCC(=O)Nc2cc(C)ccc2C)c(OC)c1	0.44	0.63	0.53

Structure (SMILES)	inhibition [1] [%]	inhibition [2] [%]	inhibition [3] [%]
CCCCCCN1CCCN(Cc2ccc(C(=O)Nc3ccc(C)c(F)c3)cc2)CC1	11.8	7.68	13.7
CCCC(CNCc1cccc(SC(F)(F)F)c1)CNc1cc(=O)c2ccccc2[nH]1 (stereo unspecified)	-0.14	1.41	3.17
O=C(/C=C/c1ccc(Cl)c(Cl)c1)NCCCCCN1CCC(NC(=O)c2ccc3ccccc3c2)CC1	0.51	0.83	1.46
COc1ccc(Cc2c(N)nc3nc(N)nc(N)c3c2C)cc1	1.48	3.73	3.1
CCCCn1c(Sc2ccc(C#N)c([N+](=O)[O-])c2)nnc1-c1ccc(OC)cc1	3.24	2.64	0.78
Cc1cccc2nc(-c3ccc(-c4ccc(C(=O)NCCN5CCCC5)cc4)cc3)[nH]c12	0.86	-1.27	-0.61
Cc1cc2c3c(N)nc(N)nc3ccc2n1C(C)C	75.6	79.8	67.2
CCCCCCNCc1c(O)ccc2c(CNCCCCCC)c(O)ccc12	-0.62	-0.78	0.36
O=C(C=Cc1ccc(F)cc1)NC1CCC(CCN2CCc3ccc(-c4cnccn4)cc3CC2)CC1 (stereo unspecified)	0.54	-0.24	1.49
CCNc1cc(C)nc(Nc2ccc(NC(=O)C3CCCC3)cc2)n1	8.61	6.7	3.57
CCCSc1nc2c(c(=O)n1Cc1ccco1)C1(CCCCC1)Cc1ccccc1-2	1.22	1.9	1.88
COc1ccc2nccc([C@@H](O)CN3CCC(NCc4cc5ccccc5s4)CC3)c2c1	5.41	10.3	0.03
Cc1cc(N2CCCC2)nc(Nc2ccc(NC(=O)c3ccco3)cc2)n1	0.47	3.07	-0.1
Nc1nc(N)c2c(n1)CCC(c1ccccc1)C2 (stereo unspecified)	2.39	1.07	1.39
Cc1cccc2c3c([nH]c12)C1(CCN(CCc2ccccc2)CC1)NC(C(=O)NCc1ccccc1)C3 (stereo unspecified)	4.58	5.51	0.71
CNC(=O)c1cc(S(=O)(=O)N2CCN(c3ccccn3)CC2)cs1	0.24	0.78	-2.48
Nc1nc(N)c2cc(Cc3ccc([N+](=O)[O-])cc3)cnc2n1	-2.65	0.37	-0.27
O=C(NCCCCN1CCC(c2ccc([N+](=O)[O-])cc2)CC1)c1ccc(NC(=O)c2ccc(Cl)cc2)cc1	4.18	1.35	4.06
CC(C)NCc1cccc(-c2cccc(-c3nc4cc(F)ccc4[nH]3)c2)c1	14.2	11.4	11.6
COCCN1CCN(Cc2cccc(-c3ccc(-c4nc5ccccc5[nH]4)cc3)c2)CC1	0.45	-3.13	-1.36
COc1ccc(-c2cccc(NC(=O)c3ccc(C#N)cc3)c2)cc1CN1CCN(C)CC1	16.1	14.8	11.3
Cc1cc(C)c(O)c(-c2cc(C(=O)Nc3ccc(S(=O)(=O)N4CC(C)OC(C)C4)cc3)[nH]n2)c1 (stereo unspecified)	3.1	1.95	0.01
Cc1c(C)n(C2CCCCC2)c2ncnc(OC3CCN(CC(=O)NC4CC4)CC3)c12	-0.52	-3.58	1.68
O=C(Nc1ccccc1)c1cccc(Nc2nccc(Nc3ccc(Oc4ccccc4)cc3)n2)c1	0.65	1.07	0.87

Source: ChEMBL document CHEMBL3433997, “St. Jude Leishmania screening dataset” (2016)
